Counter-ions that a name gives are not always drawn. ± gives the standard deviation of the averaged measurements.

Results on 29 molecules are retold here after the supplement of paper PMC8387472.

Assay [1] deals with 6.0 (DMSO control at this site: 1-bp insertion 0.296, MH deletion 0.491, edited 0.076) ACGATTGGCCCCCACAAAGCGGACCAGCCAGCGTGCTAGGGAATAAGGCCAACTTGCACCC
Nature of the assay: fraction of edited reads among all mapped reads; higher = more Cas9 editing. Conditions: mESC; 2uM; 72 h treatment, harvest day 5.

Assay [2] shares this test system. Put plainly: fraction of microhomology deletions among edited reads; higher = more MH deletions. Conditions: mESC; 2uM; 72 h treatment, harvest day 5.
Assay [3] shares this test system. Nature of the assay: fraction of 1-bp insertions among edited reads; higher = more 1-bp insertion outcomes. Conditions: mESC; 2uM; 72 h treatment, harvest day 5.
Assay [4] concerns mESC LDLR-Dup GFP reporter (SpCas9 MH-deletion repair). Put plainly: fraction of GFP+ cells relative to DMSO control (fold change); higher = more MH-deletion repair to in-frame LDLR (or more editing). Conditions: 2 µM; 7 days post-transfection.
Assay [5] has as its system 24.0 GACCACAGCCCCCAGCAGGGGAGGCCCCCAGCAGGGGAGGCCCACACCTGCCCCAGCACCT
Put plainly: fraction of edited reads among all mapped reads; higher = more Cas9 editing. Conditions: mESC; 2uM; 72 h treatment, harvest day 5.

Assay [6] has the same test system. Put plainly: fraction of microhomology deletions among edited reads; higher = more MH deletions. Conditions: mESC; 2uM; 72 h treatment, harvest day 5.
Assay [7] shares this test system. Nature of the assay: fraction of 1-bp insertions among edited reads; higher = more 1-bp insertion outcomes. Conditions: mESC; 2uM; 72 h treatment, harvest day 5.

With `CCn1c(=O)c(-c2ccc(Cl)cc2Cl)cc2cnc(Nc3ccc(N4CCNCC4)c(F)c3)nc21`, in assay [1], the “fraction of edited reads among all mapped reads” value came out at 0.0726. Further, the “fraction of microhomology deletions among edited reads” value in assay [2] is 0.477. The “fraction of 1-bp insertions among edited reads” value in assay [3] was 0.288. In addition, the “fraction of GFP+ cells” value in assay [4] was 0.433 ± 0.12.
Turning to `CC(=O)NCC(=O)N1[C@@H]2CC[C@H]1c1ccc(Nc3ncc(C(F)(F)F)c(NC4CCC4)n3)cc12`, the “fraction of GFP+ cells” value in assay [4] was determined as 1.27 ± 0.73.
Consider `Nc1ncnc2c1ncn2[C@@H]1O[C@H](CO)[C@@H](O)[C@@H]1O` [Vidarabine], for which the “fraction of GFP+ cells” value in assay [4] stood at 1.26 ± 0.36.
In the case of `CCN1CCN(CC(=O)Nc2ccc(-c3cccc4c(=O)cc(N5CCOCC5)oc34)c3sc4ccccc4c23)CC1`, the “fraction of edited reads among all mapped reads” value in assay [1] came to 0.0396. For the same molecule, in assay [2], the “fraction of microhomology deletions among edited reads” value was found to be 0.588. In addition, the “fraction of 1-bp insertions among edited reads” value in assay [3] is 0.0821. Moreover, the “fraction of GFP+ cells” value in assay [4] was 1.08 ± 0.16.
Take `OCc1ccc(-c2ccc(-c3ccc(CO)s3)o2)s1`: in assay [4], the “fraction of GFP+ cells” value was found to be 0.657 ± 0.23.
In the case of `NC(=O)c1ccc2nc(-c3ccc(Oc4ccc(Cl)cc4)cc3)[nH]c2c1` [Chk 2 inhibitor II (BML-277)], the “fraction of edited reads among all mapped reads” value in assay [1] is 0.092. Besides, the “fraction of microhomology deletions among edited reads” value in assay [2] was determined as 0.515. Further, the “fraction of 1-bp insertions among edited reads” value in assay [3] was 0.278. Further, the “fraction of GFP+ cells” value in assay [4] turned out to be 0.961 ± 0.26.
On the same counts, the results for `CCc1c2c(nc3ccc(OC(=O)N4CCC(N5CCCCC5)CC4)cc13)-c1cc3c(c(=O)n1C2)COC(=O)[C@]3(O)CC` [Irinotecan HCl Trihydrate] are 0.104, 0.571, 0.249 and 0.463 ± 0.066.
As for `O=C(c1cccc(Cl)c1F)N1CCN(Cc2cccc(Nc3nccs3)n2)CC1`, in assay [1], the “fraction of edited reads among all mapped reads” value was found to be 0.0584. Also, the “fraction of microhomology deletions among edited reads” value in assay [2] amounted to 0.559. Besides, the “fraction of 1-bp insertions among edited reads” value in assay [3] was 0.193. In assay [4], the “fraction of GFP+ cells” value was 1.25 ± 0.38.
With `CO[C@H]1/C=C/O[C@@]2(C)Oc3c(C)c(O)c4c(O)c(c(/C=N/N5CCN(C6CCCC6)CC5)c(O)c4c3C2=O)NC(=O)/C(C)=C\C=C\[C@H](C)[C@H](O)[C@@H](C)[C@@H](O)[C@@H](C)[C@H](OC(C)=O)[C@@H]1C` [Rifapentine], the “fraction of edited reads among all mapped reads” value in assay [1] stood at 0.14. The “fraction of microhomology deletions among edited reads” value in assay [2] is 0.538. The “fraction of 1-bp insertions among edited reads” value in assay [3] turned out to be 0.258. Moreover, the “fraction of GFP+ cells” value in assay [4] was 3.03 ± 0.37.
As to `O=c1cc(N2CCOCC2)oc2c1ccc1ccccc12`, the “fraction of GFP+ cells” value in assay [4] is 0.548 ± 0.39.
As to `O=c1cc(N2CCOCC2)oc2c(-c3ccc4c(c3)OCCO4)csc12`, the “fraction of edited reads among all mapped reads” value in assay [1] came to 0.0488. For the same molecule, the “fraction of microhomology deletions among edited reads” value in assay [2] is 0.568. Further, the “fraction of 1-bp insertions among edited reads” value in assay [3] came to 0.201. In assay [4], the “fraction of GFP+ cells” value stood at 0.48 ± 0.029.
`CN1CCCC(n2nc(Cc3ccc(Cl)cc3)c3ccccc3c2=O)CC1` (stereo unspecified) [Azelastine HCl]: the “fraction of GFP+ cells” value in assay [4] was 0.868 ± 0.11.
`O=c1c(-c2ccc(O)cc2)coc2cc(O)cc(O)c12` [Genistein]: in assay [1], the “fraction of edited reads among all mapped reads” value is 0.113. Further, the “fraction of microhomology deletions among edited reads” value in assay [2] was determined as 0.529. Besides, the “fraction of 1-bp insertions among edited reads” value in assay [3] worked out at 0.253. Moreover, in assay [4], the “fraction of GFP+ cells” value is 1.07 ± 0.17.
As to `CCn1cc(C(=O)O)c(=O)c2cc(F)c(N3CCNCC3)cc21` [Norfloxacin], the “fraction of GFP+ cells” value in assay [4] came to 1.01 ± 0.13.
As to `CN(N=O)C(=O)NC1C(O)OC(CO)C(O)C1O` (stereo unspecified) [Streptozotocin (STZ)], the “fraction of GFP+ cells” value in assay [4] came out at 2.1 ± 0.29.
Turning to `CCCCOc1c(C(=O)c2c(F)cc(C)cc2F)c[nH]c2nncc1-2`, the “fraction of edited reads among all mapped reads” value in assay [5] turned out to be 0.0449; in assay [1], 0.0886. The figures for the “fraction of microhomology deletions among edited reads” value in assay [6] and in assay [2] were 0.705 and 0.523, respectively. Also, the figures for the “fraction of 1-bp insertions among edited reads” value in assay [7] and in assay [3] were 0.0164 and 0.258, respectively. In addition, in assay [4], the “fraction of GFP+ cells” value was 1.7 ± 0.11.
Consider `O=C1Cc2c([nH]c3ccc(Br)cc23)-c2ccccc2N1` [Kenpaullone], for which, in assay [1], the “fraction of edited reads among all mapped reads” value came out at 0.165. The “fraction of microhomology deletions among edited reads” value in assay [2] was determined as 0.526. Besides, the “fraction of 1-bp insertions among edited reads” value in assay [3] was 0.274. For the same molecule, the “fraction of GFP+ cells” value in assay [4] turned out to be 1.53 ± 0.057.
With `Cc1cc(C)nc(SCC(=O)Nc2ncc(Cc3cccc4ccccc34)s2)n1`, the entries for the “fraction of edited reads among all mapped reads” value in assay [5] and in assay [1] were 0.0587 and 0.13, respectively. Further, the “fraction of microhomology deletions among edited reads” value came to 0.552 in assay [6] and 0.498 in assay [2]. Also, the “fraction of 1-bp insertions among edited reads” value in assay [7] was found to be 0.105; in assay [3], 0.295. Also, in assay [4], the “fraction of GFP+ cells” value turned out to be 1.15 ± 0.61.
Regarding `CN(C)c1nc(N(C)C)nc(N(C)C)n1` [Altretamine], the “fraction of GFP+ cells” value in assay [4] amounted to 1.41 ± 0.41.
Same read-out and setting: in the case of `COc1ccc(-c2nc(-c3cc(C(F)(F)F)cc(C(F)(F)F)c3)n(Cc3ccc(C(N)=O)cc3)c2-c2ccc(OC)cc2)cc1` [Apoptozole] it was 1.14 ± 0.37.
Regarding `CC1(C)CCC2=C(O1)c1ccccc1C(=O)C2=O` [Beta-Lapachone], the “fraction of GFP+ cells” value in assay [4] was found to be 0.973 ± 0.027.
As to `CC(C)(C#N)c1ccc(N2C(=O)OCc3cnc4ccc(-c5cnc6ccccc6c5)cc4c32)cc1`, in assay [1], the “fraction of edited reads among all mapped reads” value was 0.0904. Besides, the “fraction of microhomology deletions among edited reads” value in assay [2] came out at 0.53. For the same molecule, the “fraction of 1-bp insertions among edited reads” value in assay [3] amounted to 0.267. Moreover, the “fraction of GFP+ cells” value in assay [4] worked out at 1.01 ± 0.45.
As for `Cc1c(C)c2c(c(C)c1O)CCC(C)(COc1ccc(CC3SC(=O)NC3=O)cc1)O2` (stereo unspecified) [Troglitazone (CS-045)], in assay [4], the “fraction of GFP+ cells” value is 1.34 ± 0.24.
As to `S=c1nc[nH]c2nc[nH]c12` [6-Mercaptopurine (6-MP) Monohydrate], the “fraction of edited reads among all mapped reads” value in assay [1] stood at 0.0627. For the same molecule, in assay [2], the “fraction of microhomology deletions among edited reads” value was determined as 0.429. The “fraction of 1-bp insertions among edited reads” value in assay [3] worked out at 0.326. For the same molecule, in assay [4], the “fraction of GFP+ cells” value is 1.21 ± 0.061.
Turning to `COCCCc1sc(-c2ccccc2)nc1C(=O)Nc1ccccc1-c1nc2cc(CN3CCCC3)cnc2s1`, in assay [4], the “fraction of GFP+ cells” value came to 1.15 ± 0.33.
For `CNc1ccc([N+](=O)[O-])c(Nc2ccc3[nH]ncc3c2)n1`, the “fraction of edited reads among all mapped reads” value in assay [1] turned out to be 0.1. Besides, the “fraction of microhomology deletions among edited reads” value in assay [2] amounted to 0.551. Moreover, the “fraction of 1-bp insertions among edited reads” value in assay [3] amounted to 0.269. For the same molecule, the “fraction of GFP+ cells” value in assay [4] worked out at 2.16 ± 0.36.
On the same counts, the results for `Cc1cccc(CC(=O)N2CCc3c2ccc(-c2cn(C)c4ncnc(N)c24)c3F)n1` are 0.114, 0.501, 0.337 and 0.925 ± 0.19.
As to `CC(=O)O/N=C1\C(=O)N(Cc2cc(Cl)ccc2Cl)c2ccc(Cl)cc21`, the “fraction of edited reads among all mapped reads” value in assay [5] is 0.0521; in assay [1] it was 0.0813. Further, the “fraction of microhomology deletions among edited reads” value in assay [6] was found to be 0.696; in assay [2], 0.51. In addition, the “fraction of 1-bp insertions among edited reads” value in assay [7] was 0.0444; in assay [3], 0.256. In addition, the “fraction of GFP+ cells” value in assay [4] stood at 1.21 ± 0.075.
Turning to `Nc1cc(F)ccc1NC(=O)c1ccc(CNC(=O)/C=C/c2cccnc2)cc1` [Tucidinostat (Chidamide)], the results for the “fraction of edited reads among all mapped reads” value in assay [5] and in assay [1] were 0.0463 and 0.0652, respectively. The “fraction of microhomology deletions among edited reads” value in assay [6] turned out to be 0.571; in assay [2], 0.502. Besides, the “fraction of 1-bp insertions among edited reads” value in assay [7] was 0.103; in assay [3], 0.272.
